Pf growth 96h: inhibits malaria parasite growth, 96 h | Potency, µM (series often up to 28.7 µM), for inactives: top-dose activity change, negative = inhibition, actives largely listed as inhibitors | P. falciparum luciferase reporter growth, 96 h | actives 6.9% (n = 320,000) | AID 504834; note: potency is the fitted concentration of half-maximal effect; % is set by controls: 0 for no effect and ±100 for the full control effect
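Infected RBCs, 2% Hct / 0.05% parasitemia final; luciferase-reporter P. falciparum; cpd 96 h, 37 C, 5% CO2; luciferase detection reagent; luminescence.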
Pf growth 48h: inhibits P. falciparum growth in the first generation, 48 h. P. falciparum luciferase growth in erythrocytes, 48 h. Potency, µM (doses to about 28.7 µM), without a hit: at the highest dose activity change, negative = inhibition, actives largely listed as inhibitors. actives 5.9% (n = 310,000). AID 504832; note: potency is the fitted concentration of half-maximal effect; % is set by controls: 0 for no effect and ±100 for the full control effect
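Firefly luciferase activity from engineered P. falciparum reports growth; inhibitors lower the luminescent signal. Cultures contained 2% hematocrit erythrocytes at 0.1% final parasitemia.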
NS1 function inh: blocks influenza NS1 protein function. Potency, µM (highest dose often 46.1 µM), inactives show at the top dose activity, positive = more growth. actives 0.4% (n = 270,000). AID 2326; calls by dose curve; note: potency is the fitted concentration of half-maximal effect; actives are rising curves; nearly all actives have a fitted effect of over 50% in size
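A cell-based growth assay was used: compounds that relieve NS1-induced slow growth of budding yeast raise OD600. Assay medium was yeast nitrogen base with ammonium sulphate and -URA supplement, pH 6.0, with 2% galactose.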
Shiga inhibitor: blocks Shiga toxin action in Vero cells | Vero cells, Shiga toxin protein synthesis inhibition reporter | actives 9.2% (n = 290,000) | inhibition, % at 38.7 µM; in the data active = inhibition mostly above about 28%, no sharp cut-off; inactive = mostly below about 43%; note: 0% is about no effect
FBPA Giardia inh: Giardia lamblia aldolase inhibition; Potency, µM (doses to about 59.6 µM), for the others: top-dose activity, negative = inhibition, actives largely listed as inhibitors; actives 0.71% (n = 290,000); A8B2U2; AID 2451; purified Giardia FBPA; note: potency is the fitted concentration of half-maximal effect; % is set by controls: 0 for no effect and ±100 for the full control effect; nearly all actives have a fitted effect of over 55% in size
Target sequence (A8B2U2 whole entry, looked up): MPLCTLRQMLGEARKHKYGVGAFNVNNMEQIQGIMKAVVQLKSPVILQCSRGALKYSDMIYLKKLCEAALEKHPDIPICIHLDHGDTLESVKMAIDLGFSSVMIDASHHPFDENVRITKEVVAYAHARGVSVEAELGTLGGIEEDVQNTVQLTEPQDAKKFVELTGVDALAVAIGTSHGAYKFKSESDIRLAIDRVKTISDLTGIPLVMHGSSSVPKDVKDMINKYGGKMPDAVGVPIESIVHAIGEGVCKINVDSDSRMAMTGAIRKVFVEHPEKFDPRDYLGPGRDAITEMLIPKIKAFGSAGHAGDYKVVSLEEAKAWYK
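Giardia FBPA (40 nM reagent) was preincubated 10 min at RT with compound (up to 57.5 uM final), then substrate plus GAPDH/TPI/NAD/arsenate coupling system with diaphorase/resazurin was added; resorufin fluorescence (525/598 nm) was read after 20 min.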
Cycloheximide cs: counter-screen for Shiga toxin inhibitors: cycloheximide protein synthesis inhibition. max response, %. actives 12% (n = 300,000). AID 2314. cell reporter, cycloheximide protein synthesis inhibition counterscreen; in the data active = max response mostly above about 13%, no sharp cut-off; inactive = mostly below about 14%; note: read at 38.3 µM for the half of the compounds with a filed dose; 0% is about no effect
* hit, by the source's call. In the library only some 21% were active in any assay of this set; here they are far more common. Unless noted, calls come from the whole dose curve; as a rule, active = well fitted curve in the direction sought with a large enough effect; inconclusive = small, poorly fitted or top-dose-only effect, or another doubt; inactive = no such curve, though single readings can be large; an effect the other way counts as inactive or inconclusive.

Results for O=C(OCC(=O)N1CCCC1=O)c1ccc(Cl)cc1[N+](=O)[O-] ?
Pf growth 96h: 6%; Pf growth 48h: 34%

How did O=C(CSCc1nc2ccccc2[nH]1)Nc1ccc2ccccc2c1 do in these assays?
Pf growth 96h: inconclusive; Pf growth 48h: 1%; NS1 function inh: -8%; Shiga inhibitor: -4; FBPA Giardia inh: -5%; Cycloheximide cs: -4

How did CCN(/N=C/c1ccc(Cl)cc1)c1cc(=O)n(C)c(=O)[nH]1 do in these assays?
Pf growth 96h: inconclusive; Pf growth 48h: 1%; NS1 function inh: 1%; Shiga inhibitor: active; FBPA Giardia inh: inconclusive; Cycloheximide cs: 34*

How did COc1cccc(Nc2ccc(N3CCCCC3)cc2)c1OC do in these assays?
Pf growth 96h: 2.3µM*; Pf growth 48h: 4.7µM*

Results for Cc1ccc(S(=O)(=O)N2CCN(C(=O)COC(=O)c3ccc(O)cc3)CC2)c(C)c1 ?
Pf growth 96h: inconclusive; Pf growth 48h: -43%

How did COc1ccc(-c2nc3ccc(C(=O)NCC(OC)OC)cc3nc2-c2ccc(OC)c(OC)c2)cc1OC do in these assays?
Pf growth 96h: 13%; Pf growth 48h: 4.1µM*; NS1 function inh: -4%; Shiga inhibitor: -4; FBPA Giardia inh: 0%; Cycloheximide cs: 1

How did CCC[C@H](NC(C)=O)C(=O)N[C@H]1CC(=O)ONCCCC[C@@H](C(N)=O)NC(=O)[C@H](Cc2c[nH]c3ccccc23)NC(=O)[C@H](CCCN=C(N)N)NC(=O)[C@@H](Cc2ccc3ccccc3c2)NC(=O)[C@H](Cc2cnc[nH]2)NC1=O do in these assays?
Shiga inhibitor: -12; FBPA Giardia inh: 5%; Cycloheximide cs: -5

How did Cc1nc2ccc(NC(=O)c3cccc(S(=O)(=O)N(C)c4ccccc4)c3)cc2s1 do in these assays?
Pf growth 96h: 8.3µM*; Pf growth 48h: inconclusive; NS1 function inh: 4%; Shiga inhibitor: -3; FBPA Giardia inh: -6%; Cycloheximide cs: -3

Results for O=S(=O)(c1ccc(NC(=S)NCc2ccc(F)cc2)cc1)N1CCOCC1 ?
Pf growth 96h: inconclusive; Pf growth 48h: inconclusive; NS1 function inh: 14%; Shiga inhibitor: -8; Cycloheximide cs: -3

How did c1cnc(SCCOc2cccc3ccccc23)nc1 do in these assays?
Pf growth 96h: 46%; NS1 function inh: -53%; Shiga inhibitor: 79*; FBPA Giardia inh: 0%; Cycloheximide cs: 52*

What do the screens show for `N#C/C(=C/c1ccc(OCc2ccc(C(=O)O)cc2)cc1)C(=O)Nc1ccccc1`?
Pf growth 96h: 28%; Pf growth 48h: -5%; NS1 function inh: -1%; Shiga inhibitor: -23; FBPA Giardia inh: -5%; Cycloheximide cs: -4

How did c1ccc([Se]c2c(-c3ccccc3)[se]c3ccccc23)cc1 do in these assays?
Shiga inhibitor: inactive; FBPA Giardia inh: 4%; Cycloheximide cs: 17

How did Cc1nn(C)cc1CN1CCCC(C(=O)c2ccc(-c3ccccc3)c(F)c2)C1 (configuration not stated) do in these assays?
Pf growth 96h: 0%; Pf growth 48h: 15µM*; NS1 function inh: -3%; Shiga inhibitor: -16; FBPA Giardia inh: -1%; Cycloheximide cs: -2

What do the screens show for `COc1cc2c(cc1OC)-c1cc(Nc3ccc(F)cc3)nc(=O)n1CC2`?
Pf growth 96h: 1.2µM*; Pf growth 48h: 2.1µM*; NS1 function inh: 2%; Shiga inhibitor: -3; FBPA Giardia inh: -3%; Cycloheximide cs: -2

Results for COc1cc(C2Oc3ccccc3C=C2[N+](=O)[O-])cc(OC)c1OC (configuration not stated) ?
Pf growth 96h: inconclusive; Pf growth 48h: inconclusive; NS1 function inh: -128%; Shiga inhibitor: -13; FBPA Giardia inh: -22%; Cycloheximide cs: -9

How did COc1ccc(/C=C/C(=O)O)cc1S(=O)(=O)NCc1ccccc1 do in these assays?
Pf growth 96h: 0%; Pf growth 48h: 74%; NS1 function inh: 0%; Shiga inhibitor: 26; FBPA Giardia inh: 3%; Cycloheximide cs: -2

What do the screens show for `COc1ccc(N2CCN(C(=O)C3CCCN(c4ncnc5c4nc4n5CCCCC4)C3)CC2)cc1` (configuration not stated)?
Pf growth 96h: 4%; Pf growth 48h: 12µM*; NS1 function inh: -28%; Shiga inhibitor: -6; FBPA Giardia inh: 8%; Cycloheximide cs: -4

What do the screens show for `Cc1ccccc1CS(=O)(=O)Cc1ccc(C(=O)NCc2cccnc2)o1`?
Pf growth 96h: inconclusive; Pf growth 48h: 22%; NS1 function inh: 4%; Shiga inhibitor: -6; FBPA Giardia inh: 0%; Cycloheximide cs: -2

Results for O=C(O)Cn1cc(/C=C2/SC(=O)N(CC(=O)N3CCCCCC3)C2=O)c2ccccc21 ?
Pf growth 96h: inconclusive; Pf growth 48h: 26%; Shiga inhibitor: -5; FBPA Giardia inh: 15%; Cycloheximide cs: 10

What do the screens show for `Nn1c(SCC(=O)Nc2ccc3c(c2)OCO3)nncc1=O`?
Pf growth 96h: -8%; Pf growth 48h: 9%; Shiga inhibitor: 10; FBPA Giardia inh: -10%; Cycloheximide cs: 8

How did C=CCn1c(-c2sccc2C)n[nH]c1=S do in these assays?
Pf growth 96h: 4%; Pf growth 48h: -11%; NS1 function inh: 12%; Shiga inhibitor: -8; FBPA Giardia inh: inconclusive; Cycloheximide cs: -2

What do the screens show for `CCOC(=O)c1ccc(NC(=O)Nc2c(C)nn(C)c2C)cc1`?
Pf growth 96h: 12µM*; Pf growth 48h: 0%; NS1 function inh: -14%; Shiga inhibitor: 4; FBPA Giardia inh: -6%; Cycloheximide cs: 0

What do the screens show for `CC(C)C(=O)Nc1nnc(S(=O)(=O)N(C)c2ccc(Cl)cc2)s1`?
Pf growth 96h: 2.9µM*; Pf growth 48h: 14%; NS1 function inh: 4%; Shiga inhibitor: 2; FBPA Giardia inh: -4%; Cycloheximide cs: -1

What do the screens show for `CCS(=O)(=O)N1CCC(C(=O)Nc2cc(C)ccc2O)CC1`?
Pf growth 96h: 12µM*; Pf growth 48h: -6%; NS1 function inh: 12%; Shiga inhibitor: 18; FBPA Giardia inh: 3%; Cycloheximide cs: 1

What do the screens show for `CC(=O)c1c(C)[nH]c(C(=O)CSc2nnc(-c3ccco3)n2Cc2ccccc2)c1C`?
Pf growth 96h: 0.059µM*; Pf growth 48h: inconclusive; NS1 function inh: -7%; Shiga inhibitor: 35; FBPA Giardia inh: -16%; Cycloheximide cs: 0

What do the screens show for `O=C(COC(=O)c1ncc(Cl)c(Cl)c1Cl)Nc1ccc(Cl)cn1`?
Pf growth 96h: 10%; Pf growth 48h: 6%

How did CC(=O)c1c(C)[nH]c(C(=O)Nc2ccc(F)c(F)c2F)c1C do in these assays?
Pf growth 96h: inconclusive; Pf growth 48h: 13µM*; NS1 function inh: -7%; Shiga inhibitor: 71*; FBPA Giardia inh: 4%; Cycloheximide cs: 6
